# Results taken from PubChem BioAssay (NCATS).
# Inconclusive results are not listed. Where a call stands in place of a potency, no number is given. The source made the active and inactive calls. Calls follow the shape of the dose curve; as a rule, active = well fitted curve in the direction sought with a large enough effect; inconclusive = small, poorly fitted or top-dose-only effect, or another doubt; inactive = no such curve, though single readings can be large; an effect the other way counts as inactive or inconclusive.
# Assays:
# [1] = tested on: Zika virus NS2B-NS3 protease; experiment: Primary screen GU AMC qHTS for Zika virus inhibitors (AID 1347154); also: nearly all actives have a fitted effect of over 70% in size; also: potency is read from the fitted curve at half-maximal effect
# Method in brief: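 Unlinked Zika NS2B hydrophilic domain/NS3 protease domain noncovalent complex (25 nM final) in 10 mM Tris-HCl pH 8.0, 0.01% Tween 20, with AMC peptide substrate. Fluorescence (ex 340, em 450 nm) change over 15 min, room temperature; percent inhibition fitted to 4-parameter Hill equation.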
# [2] = qHTS to identify inhibitors of the type 1 interferon - major histocompatibility complex class I in skeletal muscle: primary screen against the NCATS Pharmaceutical Collection (AID 1347407);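 also: luminescence of HiBiT knocked into endogenous HLA-B as interferon-induced MHC class I level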; also: potency is read from the fitted curve at half-maximal effect
# Method in brief: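 Luminescence from HiBiT-tagged endogenous HLA-B*08:01 served as the read-out of IFN-beta-induced MHC class I in CRISPR-engineered C25cl48 myoblasts. Cells received 4 ng/ml IFN-beta plus compound (high final 46 uM, […]) for 24 h.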
# [3] = qHTS to identify inhibitors of the type 1 interferon - major histocompatibility complex class I in skeletal muscle: primary screen against the NCATS Mechanism Interrogation Plate v5.0 (MIPE) Libary (AID 1347411); also: nearly all actives have a fitted effect of over 65% in size; also: potency is read from the fitted curve at half-maximal effect
# Method in brief: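 Cells were genome-edited human myoblasts carrying a HiBit tag on endogenous HLA-B. They were treated with IFN-beta (4.0 ng/ml) and titrated compounds (top 46 uM) for 24 hrs before lytic HiBiT detection.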
# [4] = target: Protein phosphatase 1D (Homo sapiens) (UniProt O15297); experiment: RapidFire Mass Spectrometry qHTS Assay for Modulators of WT P53-Induced Phosphatase 1 (WIP1) (AID 1347424);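 also: amount of dephosphorylated VEPPL-S-QETFS peptide product formed by WIP1; series mostly up to about 63 µM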
# Chain of Protein phosphatase 1D (Homo sapiens) (O15297 whole entry, looked up): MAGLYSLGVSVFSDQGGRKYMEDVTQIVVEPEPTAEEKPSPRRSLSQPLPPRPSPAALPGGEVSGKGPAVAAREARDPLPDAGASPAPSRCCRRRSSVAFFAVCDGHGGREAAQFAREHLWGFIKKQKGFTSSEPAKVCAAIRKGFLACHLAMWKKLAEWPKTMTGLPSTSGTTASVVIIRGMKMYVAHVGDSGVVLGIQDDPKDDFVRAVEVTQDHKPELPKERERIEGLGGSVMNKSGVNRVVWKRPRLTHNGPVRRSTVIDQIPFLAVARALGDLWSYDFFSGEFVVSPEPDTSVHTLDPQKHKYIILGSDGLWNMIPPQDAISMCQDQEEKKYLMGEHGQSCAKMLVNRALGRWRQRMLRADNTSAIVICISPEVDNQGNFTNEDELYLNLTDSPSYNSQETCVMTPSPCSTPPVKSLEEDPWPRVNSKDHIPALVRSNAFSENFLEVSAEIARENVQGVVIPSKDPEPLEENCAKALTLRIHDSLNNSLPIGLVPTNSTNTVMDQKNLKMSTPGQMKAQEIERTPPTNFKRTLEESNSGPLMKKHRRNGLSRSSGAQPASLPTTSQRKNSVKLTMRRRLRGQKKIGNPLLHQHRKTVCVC
# Method in brief: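 WIP1 (10 nM final) was preincubated 1 h at room temperature with compounds in Tris-HCl pH 7.5, 30 mM MgCl2, TCEP, EGTA, BSA; 2 uM VEPPL-pS-QETFS phosphopeptide was added for 5 min, quenched with formic acid, and dephosphorylated product quantified by RapidFire MS.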
# [5] = target: Protein phosphatase 1D (Homo sapiens) (UniProt O15297); experiment: Rhodamine-PBP qHTS Assay for Modulators of WT P53-Induced Phosphatase 1 (WIP1) (AID 1347425)
# Method in brief: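 5 nM WIP1 + 10 uM Rh-PBP, 50 mM Tris pH 7.5, 30 mM MgCl2, 1 mM TCEP, 0.1 mM EGTA, BSA; cpds pinned, 1 hr RT; + 10 uM phosphopeptide; fluorescence 1-min reads x 11 min; delta = f1 - f0.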
# [6] = Vero cells viability qHTS for Zika virus inhibitors (AID 1347167)
# Method in brief: (§1)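 Counter-screen for cytotoxicity of hits from NS2B-NS3 protease qHTS. Overnight-attached cells (2.5 x 10^5 cells/mL, DMEM/4% FBS) were dosed in titration, incubated 24 to 48 hours, then assayed by CellTiter Glo.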
# [7] = HepG2 cells viability qHTS for Zika virus inhibitors (AID 1347168)
# Method in brief: as §1
# [8] = Tertiary RLuc qRT-PCR qHTS assay for Zika virus inhibitors (AID 1347169); also: top concentration of the series differs between compounds; nearly all actives have a fitted effect of over 55% in size
# Method in brief: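 Vero, 1,000 cells/well, o/n 37 C; cpd pinned in DMSO; ZIKV-RLuc Cambodian, MOI 1-2, 48-72 h 37 C; live-cell RLuc substrate, lum read at 1-1.5 h.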
# [9] = Confirmatory screen NINDS Rhodamine qHTS for Zika virus inhibitors (AID 1347161);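 also: purified Zika NS2B-NS3 protease with linked NS2B cofactor domain and Rhodamine110 peptide substrate; series mostly up to about 110 µM; nearly all actives have a fitted effect of over 60% in size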
# Method in brief: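 Each compound, titrated, sat 15 min with 25 nM linked protease before 1.5 microM Rhodamine110 substrate went in. Fluorescence gain over the next 15 min, in pH 8.0 Tris with Tween 20, gave Hill-fitted curves.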
# [10] = qHTS for inhibitors of adenylyl cyclases using a fission yeast platform: a pilot screen against the NCATS LOPAC library (AID 1347410)
# Method in brief: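 Fission yeast qHTS: CHP2027 cells (AC9-GNAS-PDE4D2, fbp1-GFP), 5x10^6 cells/mL working density, EMM + His/Lys/Ura; LOPAC at up to 57 µM final; 18 h dark, 30C; GFP by laser cytometry. DPI positive control, DMSO vehicle.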
# [11] = Validation qHTS assay for inhibitors of Activation Induced Cytidine Deaminase (AID): UDG Counterscreen signal (AID 1347427)
# Method in brief: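 Counterscreen read of UDG activity (2 U/mL, 4/3x) in the FRET deamination format with AID (1 uM, 4/3x), DJC20/DJC23 substrates (250 nM, 4x), 4 h at room temperature. NaOH stop, fluorescence at 560 ex/665 em.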
# [12] = tested on: Zika virus NS2B-NS3 protease (unlinked complex); experiment: Primary screen GU Rhodamine qHTS for Zika virus inhibitors: Unlinked NS2B-NS3 protease assay (AID 1347159); also: nearly all actives have a fitted effect of over 60% in size
# Method in brief: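 A qHTS format was used, with compound concentrations ranging up to 114 microM. Each compound was preincubated with 25 nM NS2B-NS3 protease, and the substrate was then added at 1.5 microM. Curves were fitted with a 4-parameter Hill model.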
# [13] = tested on: Zika virus NS2B-NS3 protease (linked construct); experiment: Primary screen NINDS Rhodamine qHTS for Zika virus inhibitors (AID 1347160); conditions: outcome: dose series up to 57.1 µM unless noted; also: nearly all actives have a fitted effect of over 55% in size
# Method in brief: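 Kinetic fluorescence (Ex 480 nm, Em 540 nm) over 15 min with 1.5 microM Rhodamine110 peptide and 25 nM linked protease.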
structure (smiles),measurement,setting,value
Cn1c(=O)c2c(ncn2CC(O)CO)n(C)c1=O (configuration not stated),Potency,[1],inactive
same,Potency,[2],inactive
same,Potency,[3],inactive
same,outcome,[4],inactive
same,outcome,[5],inactive
Cc1cc(NS(=O)(=O)c2ccc(N)cc2)no1,Potency,[1],inactive
same,Potency,[2],inactive
same,outcome,[4],inactive
same,outcome,[5],inactive
COc1ccc2c(c1)c(CC(=O)OCC(=O)O)c(C)n2C(=O)c1ccc(Cl)cc1,Potency,[1],inactive
same,Potency,[2],inactive
same,outcome,[4],inactive
NC(N)=NC(N)=NCCc1ccccc1,Potency,[1],inactive
same,Potency,[2],inactive
same,Potency,[3],inactive
same,outcome,[5],inactive
COc1cccc(N(C)C(=S)Oc2ccc3c(c2)CCCC3)n1,Potency,[1],inactive
same,Potency,[2],inactive
same,outcome,[4],inactive
same,outcome,[5],inactive
CCOC(=O)c1ccc(OC(=O)CCCCCN=C(N)N)cc1,Potency,[1],inactive
same,Potency,[2],inactive
same,Potency,[3],inactive
same,outcome,[5],inactive
O=C(O)c1cc(=O)[nH]c(=O)[nH]1,Potency,[1],inactive
same,Potency,[2],inactive
same,Potency,[3],inactive
same,outcome,[5],inactive
CCCc1cc(C(N)=S)ccn1,Potency,[1],inactive
same,Potency,[2],inactive
same,Potency,[3],inactive
same,outcome,[5],inactive
CC(C)OC(=O)OCOP(=O)(CO[C@H](C)Cn1cnc2c(N)ncnc21)OCOC(=O)OC(C)C,Potency,[1],inactive
same,Potency,[2],inactive
same,outcome,[4],inactive
same,outcome,[5],inactive
CCOc1cc(N)c(Cl)cc1C(=O)NCC1CN(Cc2ccc(F)cc2)CCO1 (configuration not stated),Potency,[1],inactive
same,Potency,[2],inactive
same,Potency,[3],inactive
same,outcome,[5],inactive
O=NN(CCCl)C(=O)NC1CCCCC1,Potency,[1],inactive
same,Potency,[2],inactive
same,Potency,[3],inactive
same,outcome,[5],inactive
COc1nc(N)nc2c1ncn2[C@@H]1O[C@H](CO)[C@@H](O)[C@@H]1O,Potency,[1],inactive
same,Potency,[2],inactive
same,outcome,[4],inactive
same,outcome,[5],inactive
CN1CCN(c2c(F)cc3c(=O)c(C(=O)O)cn(CCF)c3c2F)CC1,Potency,[1],inactive
same,outcome,[4],inactive
same,outcome,[5],inactive
CCn1cc(C(=O)O)c(=O)c2cc(F)c(N3CCNCC3)cc21,Potency,[6],inactive
same,Potency,[7],inactive
same,Potency,[8],inactive
same,Potency,[2],inactive
same,Potency,[3],inactive
same,outcome,[4],inactive
same,outcome,[5],inactive
COc1cc(NCc2ccc3nc(N)nc(N)c3c2C)cc(OC)c1OC,Potency,[9],inactive
same,Potency,[6],inactive
same,Potency,[3],26.2 µM (active)
same,outcome,[4],inactive
same,outcome,[5],inactive
CCn1cc(C(=O)O)c(=O)c2cc(F)c(N3CCN(C)CC3)cc21,Potency,[1],inactive
same,outcome,[5],inactive
CNS(=O)(=O)Cc1ccc2[nH]cc(CCN(C)C)c2c1,Potency,[2],inactive
same,outcome,[4],inactive
same,outcome,[5],inactive
COc1cc2nc(N3CCCN(C)CC3)nc(NC3CCN(Cc4ccccc4)CC3)c2cc1OC,Potency,[1],27.1 µM (active)
same,outcome,[10],inactive
same,outcome,[11],inactive
C[C@@H](NCCCc1cccc(C(F)(F)F)c1)c1cccc2ccccc12,Potency,[1],inactive
same,Potency,[2],26.4 µM (active)
same,outcome,[4],inactive
same,outcome,[5],inactive
Cc1ccc(S(=O)(=O)N[C@@H](Cc2ccccc2)C(=O)CCl)cc1,Potency,[1],inactive
same,outcome,[10],inactive
same,outcome,[11],inactive
COc1cc(NS(=O)(=O)c2ccc(N)cc2)nc(OC)n1,Potency,[1],inactive
same,Potency,[2],inactive
same,outcome,[5],inactive
Cc1cccc(N(C)C(=S)Oc2ccc3ccccc3c2)c1,Potency,[1],inactive
same,Potency,[2],inactive
same,outcome,[5],inactive
CS(=O)(=O)c1ccc([C@@H](O)[C@@H](CO)NC(=O)C(Cl)Cl)cc1,Potency,[1],inactive
same,Potency,[2],inactive
same,outcome,[5],inactive
CCC(=O)O[C@]1(C(=O)SCF)[C@H](C)C[C@H]2[C@@H]3C[C@H](F)C4=CC(=O)C=C[C@]4(C)[C@@]3(F)[C@@H](O)C[C@@]21C,Potency,[1],inactive
same,Potency,[3],inactive
same,outcome,[5],inactive
CC1=CC(=O)c2ccccc2C1=O,Potency,[1],inactive
same,Potency,[2],inactive
same,outcome,[5],inactive
CCc1c2c(nc3ccc(OC(=O)N4CCC(N5CCCCC5)CC4)cc13)-c1cc3c(c(=O)n1C2)COC(=O)[C@]3(O)CC,Potency,[1],5.73 µM (active)
same,outcome,[4],inactive
same,outcome,[5],inactive
O=S(=O)(c1cccc2cnccc12)N1CCCNCC1,Potency,[1],inactive
same,Potency,[3],inactive
same,outcome,[5],inactive
O=C(O)c1cn(C2CC2)c2cc(N3CCNCC3)c(F)cc2c1=O,Potency,[6],inactive
same,Potency,[7],inactive
same,Potency,[8],inactive
same,outcome,[4],inactive
same,outcome,[5],inactive
Cc1noc(NS(=O)(=O)c2ccc(N)cc2)c1C,Potency,[1],inactive
same,outcome,[4],inactive
same,outcome,[5],inactive
CC(=O)CC(c1ccccc1)c1c(O)c2ccccc2oc1=O (configuration not stated),Potency,[1],inactive
same,Potency,[3],13.1 µM (active)
same,outcome,[4],inactive
same,outcome,[5],inactive
CCN(C)C(=O)Oc1cccc([C@H](C)N(C)C)c1,Potency,[1],inactive
same,Potency,[2],inactive
same,outcome,[5],inactive
N=C(N)c1ccc(OCCCCCOc2ccc(C(=N)N)cc2)cc1,Potency,[1],inactive
same,outcome,[5],inactive
O[C@@H](CNC[C@H](O)[C@H]1CCc2cc(F)ccc2O1)[C@@H]1CCc2cc(F)ccc2O1,Potency,[1],inactive
same,Potency,[2],26.4 µM (active)
same,outcome,[4],inactive
same,outcome,[5],inactive
O=C(O)c1cccnc1,Potency,[1],inactive
same,outcome,[5],inactive
COC(=O)Nc1nc2ccc(S(=O)c3ccccc3)cc2[nH]1 (configuration not stated),Potency,[1],inactive
same,outcome,[5],inactive
Cc1cccc(Nc2ccncc2S(=O)(=O)NC(=O)NC(C)C)c1,Potency,[1],inactive
same,outcome,[4],inactive
same,outcome,[5],inactive
CO[C@@]12[C@H](COC(N)=O)C3=C(C(=O)C(C)=C(N)C3=O)N1C[C@@H]1N[C@@H]12,Potency,[1],inactive
same,outcome,[4],inactive
same,outcome,[5],inactive
COC(=O)Nc1nc2ccc(Sc3ccccc3)cc2[nH]1,Potency,[1],inactive
same,outcome,[5],inactive
NC1(c2ccc(-c3nc4ccn5c(=O)[nH]nc5c4cc3-c3ccccc3)cc2)CCC1,Potency,[12],inactive
same,outcome,[13],inactive
same,outcome,[4],inactive
same,outcome,[5],inactive
Cc1ncc([N+](=O)[O-])n1CCO,Potency,[1],inactive
same,outcome,[4],inactive
same,outcome,[5],inactive
C1CCC(C(CC2CCCCN2)C2CCCCC2)CC1 (configuration not stated),Potency,[1],inactive
same,outcome,[4],inactive
same,outcome,[5],inactive
Cc1c(-c2ccc(O)cc2)n(Cc2ccc(OCCN3CCCCCC3)cc2)c2ccc(O)cc12,Potency,[1],inactive
same,outcome,[4],inactive
same,outcome,[5],inactive
C[C@@H]1C[C@H]2[C@@H]3CCC4=CC(=O)C=C[C@]4(C)[C@@]3(Cl)[C@@H](O)C[C@]2(C)[C@@]1(OC(=O)c1ccco1)C(=O)CCl,Potency,[1],inactive
same,Potency,[2],inactive
same,outcome,[5],inactive
Nc1ccc(S(=O)(=O)Nc2ccccn2)cc1,Potency,[1],inactive
same,Potency,[2],inactive
same,outcome,[5],inactive
CCOC(=O)[C@H](CCc1ccccc1)N[C@H]1CCc2ccccc2N(CC(=O)O)C1=O,Potency,[1],inactive
same,Potency,[3],inactive
same,outcome,[5],inactive
CNCC[C@H](Oc1cccc2ccccc12)c1cccs1,Potency,[1],inactive
same,outcome,[4],inactive
same,outcome,[5],inactive
CO[C@@H]1[C@@H](OC(N)=O)[C@@H](O)[C@H](Oc2ccc3c(O)c(NC(=O)c4ccc(O)c(CC=C(C)C)c4)c(=O)oc3c2C)OC1(C)C,Potency,[1],inactive
same,Potency,[2],inactive
same,outcome,[5],inactive
Clc1ccccc1CN1CCc2sccc2C1,Potency,[1],inactive
same,outcome,[5],inactive
